High-throughput results: PubChem BioAssay, several laboratories
FadD28 binding = inhibitors of FadD28 bisubstrate probe binding, primary screen, biochemical, fluorescence polarization, single point; Mycobacterium tuberculosis FadD28 fatty-acid-AMP ligase; inhibition, % at 12.5 µM; 360,000 tested, 0.22% active; in the data active means inhibition above about 8.5%, passing the limit was not always enough
FBA Mtb inh = Mtb FBA enzyme inhibitors, primary screen, biochemical, fluorescence, strain H37Rv; purified M. tuberculosis FBA, fluorescence read-out; AID 588726, 2011; 360,000 tested, 2.3% active; inhibition, % at 1 µM; Fructose-bisphosphate aldolase (Mycobacterium tuberculosis (strain ATCC 25618 / H37Rv)), …;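 further: 0% = vehicle and 100% = reference inhibitor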
Target sequence (P9WQA3 whole entry, looked up): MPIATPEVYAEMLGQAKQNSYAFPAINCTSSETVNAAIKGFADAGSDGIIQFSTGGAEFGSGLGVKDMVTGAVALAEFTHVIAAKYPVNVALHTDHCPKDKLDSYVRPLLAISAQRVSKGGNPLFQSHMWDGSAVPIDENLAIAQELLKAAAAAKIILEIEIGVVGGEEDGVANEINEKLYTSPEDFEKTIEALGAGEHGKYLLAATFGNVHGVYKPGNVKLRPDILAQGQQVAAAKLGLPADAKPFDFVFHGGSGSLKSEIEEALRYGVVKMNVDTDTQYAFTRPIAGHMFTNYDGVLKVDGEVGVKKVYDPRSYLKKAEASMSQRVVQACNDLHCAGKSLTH
Mtb UGM inh = M. tuberculosis UGM enzyme inhibitors, primary screen, biochemical, fluorescence polarization, single point; 320,000 tested, 0.06% active; inhibition, % at 10 µM; UDP-galactopyranose mutase (Mycobacterium tuberculosis (strain ATCC 25618 / H37Rv)), …; purified UGM, fluorescence polarization probe displacement; in the data active means inhibition above about 10%, passing the limit was not always enough
Rv3671c inh = Rv3671c serine protease inhibitors, primary screen, biochemical, fluorescence polarization, M. tuberculosis H37Rv | inhibition, % at 5.96 µM | 320,000 tested, 0.048% active | AID 2606, 2010; in the data active means inhibition above about 38%;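 further: extracellular domain of Rv3671c used as enzyme; 0% = enzyme with DMSO and 100% = no enzyme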
Mtb hypoxia rep = PubChem AID 1159583; M. tuberculosis hypoxia-regulated fluorescent reporter, fluorescence; fluorescence inhibition, % (no concentration beside the values); 300,000 tested, 0.1% active; in the data active means fluorescence inhibition mostly above about 23%, no sharp cut-off; inactive means mostly below about 17%
GDH-TPI counter-1 = GDH-TPI coupling enzyme inhibitors, primary screen, artefact control for M. tuberculosis FBA inhibitor project, biochemical, absorbance, full deck. GDH-TPI coupled enzyme counterscreen, NADH absorbance. inhibition, % at 4.8 µM. 360,000 tested, 1.2% active. AID 588335, 2011; in the data active means inhibition above about 30%;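 further: 0% = DMSO wells and 100% = wells lacking the enzyme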
Mtb FBA inh conf = M. tuberculosis aldolase blockers, biochemical, fluorescence, strain H37Rv, confirmation | shares compounds with FBA Mtb inh | inhibition, % at 1 µM | purified M. tuberculosis FBA, fluorescence read-out | 5,600 tested, 78% active;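 further: 0% = vehicle wells and 100% = reference inhibitor wells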
GDH-TPI counter-2 = GDH-TPI coupling enzyme inhibitors, artefact control for M. tuberculosis FBA inhibitor project, biochemical, fluorescence, high throughput | inhibition, % at 1 µM | AID 652141, 2013 | 5,600 tested, 81% active | shares compounds with FBA Mtb inh | GDH-TPI coupled enzyme counterscreen; in the data active means inhibition above about 10%
GDH-TPI dose = GDH-TPI coupling enzyme inhibitors, dose response, artefact control for M. tuberculosis FBA inhibitor project, biochemical, fluorescence, IC50; shares compounds with FBA Mtb inh; GDH-TPI coupled enzyme assay, artifact counterscreen; IC50, µM; 170 tested, 79% active; AID 652145, 2013; call rule not given here
The depositor's hits bear a star; . = no result given; + = active, no number. Most compounds without a hit are left out; they make up all but 3.5% or so of the library. Unless noted, no stated cut-off is given here; in the data, active means inhibition above about 27%; inactive means the rest.

SMILES | FadD28 binding | FBA Mtb inh | Mtb UGM inh | Rv3671c inh | Mtb hypoxia rep | GDH-TPI counter-1 | Mtb FBA inh conf | GDH-TPI counter-2 | others
CNc1oc(-c2ccc(OCc3ccccc3)cc2)nc1C#N | -2 | 74* | 1 | 3 | -2 | 6 | 84* | 70*
O=C(C=Cc1ccccc1)NCCSc1ccc(Cl)cc1 | . | . | . | . | 11 | . | . | .
COC(=O)c1nn(-c2ccccc2)c(Sc2ccc(C)cc2)c1C=NO | . | . | . | . | 8 | . | . | .
COc1ccc(Cn2c(=O)[nH]c3cc(C(=O)NCCCOC(C)C)ccc3c2=O)cc1 | -2 | -1 | 0 | 1 | -4 | 10 | . | .
O=C(NCCCN1CCOCC1)c1cc(-c2ccc(F)cc2)nc2ccccc12 | 1 | 11 | 1 | -2 | 7 | 5 | . | .
COc1cc(C(=O)O[C@H]2CC(C)=CCC[C@]3(C)O[C@@H]3C(O)C2C(C)C)cc(OC)c1OC (some centres undefined) | . | . | . | . | 8 | . | . | .
Cc1cc(OCC(=O)N2CCc3ccccc3C2)c2c(-c3ccccc3)cc(=O)oc2c1 | -1 | -2 | -6 | -17 | . | 10 | . | .
CN1C(=O)C2C(C3CC3)N3C(=O)CN(Cc4ccc(-c5ccccc5)cc4)C(=O)[C@@]3(C)C2C1=O (some centres undefined) | . | . | . | . | 6 | . | . | .
CCc1ccc(-c2ccc(C(=O)O)c(C)n2)cc1 | 0 | 5 | 1 | 1 | . | 11 | . | .
O=c1nc(C=Cc2cccn2-c2ccc([N+](=O)[O-])cc2)cc(C(F)(F)F)[nH]1 | . | . | . | . | 11 | . | . | .
CCCSc1ccccc1C(=O)N1CCN(C(=O)c2ccco2)CC1 | 0 | 55* | -1 | 0 | -14 | 12 | + | +
CC(=O)Nc1ccc2c(c1)C(=O)c1ccccc1C2=O | -2 | -3 | 0 | -8 | -19 | 8 | . | .
CC(OC(=O)c1ccc(Cl)c(S(=O)(=O)N2CCc3ccccc32)c1)C(=O)Nc1ncc(Cl)cc1Cl (centres undefined) | 0 | 64* | -1 | 1 | 9 | 3 | 35* | 24*
CC(=NNC(=S)Nc1ccc(C)cc1)c1cc2ccccc2o1 | . | . | . | . | -11 | . | . | .
COc1ccc(-c2oc3ccccc3c2C(=O)OCc2ccccc2OC)cc1 | -1 | 73* | -1 | -21 | . | 31* | -7 | -8
O=S(=O)(Cc1ccccc1)N1CCN(C2Cc3ccccc3C2)CC1 | 3 | 29* | -1 | -5 | 6 | 9 | + | +
CC(=O)c1ccc2c(c1)c(C#N)c1ccccc1[n+]2[O-] | -2 | 94* | . | . | 42* | 16 | 8 | 0
COc1ccc(C=NNC(=O)c2ccn[nH]2)cc1COc1ccc(Cl)cc1 | . | . | . | . | 9 | . | . | .
CC1CCN(C(=O)c2[nH]cnc2C(=O)NC(Cc2ccccc2)C(=O)OC(C)(C)C)CC1 (centres undefined) | . | . | . | . | 9 | . | . | .
Cc1ccc(NC(=O)CCC(=O)NN=Cc2ccco2)c(C)c1 | . | . | . | . | 12 | . | . | .
Cc1cc(N2CCOCC2)nc2ccc(NC(=O)CCC(=O)N3CCCC(C)C3)cc12 (centres undefined) | -2 | 54* | 2 | 1 | 0 | 15 | 114* | 84*
Cc1c(C)c2cc(Cl)c(OCC(=O)NCCCN3CCCC3=O)cc2oc1=O | -1 | 45* | . | . | . | 34* | 12 | 4 | GDH-TPI dose=7.1*
Cc1ccc(S(=O)(=O)c2cc(Nc3ccccc3)ccc2O)cc1 | 3 | 3 | 1 | -6 | 6 | 9 | . | .
COC(=O)Nc1nnc(-c2ccccc2OC)s1 | -3 | 67* | 0 | 2 | 15 | 3 | 11 | -3 | GDH-TPI dose=3.2*
COc1ccc(C2C=CCN(C(=O)Oc3ccccc3)CC(=O)N2Cc2ccc(F)cc2)cc1 (centres undefined) | . | . | . | . | 0 | . | . | .
SMILES | FadD28 binding | FBA Mtb inh | Mtb UGM inh | Rv3671c inh | Mtb hypoxia rep | GDH-TPI counter-1 | Mtb FBA inh conf | GDH-TPI counter-2 | others
CN(Cc1ccccc1)c1oc(-c2ccco2)nc1C#N | 0 | 67* | 0 | 0 | 5 | 16 | 41* | 37*
CCN(CC)CCN1C(=O)c2ccccc2NC1c1ccc(Br)cc1 (centres undefined) | -1 | 84* | 2 | -5 | -2 | 10 | 121* | 101*
CCCn1c(=O)c2c(C(F)(F)F)cc(-c3ccco3)nc2n(CCC)c1=O | -1 | 10 | -1 | -13 | 2 | 5 | . | .
Cc1ccc2nc(-c3cccc(N)c3)oc2c1 | 1 | 93* | 4 | 5 | 4 | 13 | 14 | 0 | GDH-TPI dose=0.95*
CCOc1ccc2oc(C(=O)OCC(=O)NC3CCCC3)c(C)c2c1 | 0 | 31* | 2 | -10 | 12 | 2 | 14 | 9 | GDH-TPI dose=6.7*
COc1ccc(-c2cc3c(=O)n(CC(=O)NCc4cccnc4)nc(C)n3n2)cc1 | -3 | 28* | 1 | -4 | 0 | -3 | 16 | 11*
CC(=NNC(=O)c1ccncc1)c1cc2ccc(O)cc2oc1=O | . | . | . | . | 11 | . | . | .
Cc1ccc(N=Cc2ccc(N(C)C)cc2)cc1C | -3 | -1 | 2 | -1 | 9 | 23 | . | .
Cc1noc(C)c1COC(=O)c1ccc(-c2nc3ccccc3s2)s1 | -2 | 6 | 4 | -3 | . | 17 | . | .
Cc1cccn2c(=O)c3cc(C(=O)O)n(C)c3nc12 | -1 | 81* | 3 | -2 | . | 25 | 80* | 58*
CCOC(=O)C(=CN=C(N)Nc1nc2ccccc2o1)C(=O)OCC | 0 | 32* | -1 | 0 | 7 | 16 | 29* | 23*
CC(=O)OC1C(OC(=O)CC(C)C)c2c(ccc3ccc(=O)oc23)OC1(C)C (centres undefined) | . | . | . | . | 10 | . | . | .
COCCNC(=O)c1cc2c(s1)-c1ccc(Cl)cc1SC2 | -7 | 46* | -4 | . | 7 | 3 | 174* | 160*
CC1=CC=CN2CC(O)CN=C12 (centres undefined) | -1 | 30* | -2 | -3 | -8 | 8 | + | +
O=C(CN1CCN(Cc2ccccc2Cl)CC1)NN=C/C=C\c1ccccc1[N+](=O)[O-] | . | . | . | . | 7 | . | . | .
FC(F)(F)c1cc(-c2ccccc2)nc2ncnn12 | 1 | 34* | 1 | 2 | 1 | 1 | 0 | -3
O=c1oc2cc(OCc3ccc([N+](=O)[O-])cc3)ccc2c2c1CCCC2 | 0 | 1 | -1 | -6 | 8 | -3 | . | .
OCCNc1ncnc2c1sc1nc(N3CCOCC3)c3c(c12)CCC3 | -1 | 10 | 1 | -5 | 16 | 21 | . | .
O=C1C=CC(=O)N1c1ccc(-c2nc3ccccc3o2)cc1 | -4 | 65* | . | . | . | 20 | -3 | -5
CCC(C)Sc1cccc(-c2nc3ccc(C)cn3c2NCc2ccccc2)c1 (centres undefined) | 0 | 39* | 1 | 2 | . | 15 | 1 | 1
